Results filed as inconclusive are left out. Where a call stands in place of a potency, no number is given. Calls of active or inactive are those of the source. The call rests on the fitted dose curve; in most records, active means well fitted inhibition curve with a large enough effect; inconclusive means small, poorly fitted or top-dose-only effect; inactive means flat fitted curve, though single readings scatter.
These compounds were tested on astro (assay: Drug repurposing screens with cells derived from glioblastoma tumor samples (AID 1345199; further: nearly all actives have a fitted effect of over 40% in size)). Settings: viability, ATP luminescence, 48 h; series mostly up to 45.9 µM.
In short: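 Four patient lines of CD133+ GBM neurospheres were screened at several concentrations; hits were retested in those lines plus three slower-growing GBM lines, using 48-hour treatment and ATP-based viability.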
Potency means the concentration at half of the fitted maximal effect.

Question: `CN1CCc2cc(Cl)c(O)cc2[C@H]2c3ccccc3CC[C@@H]21` was tested. Which Potency did it give?
Answer: The Potency was “inactive”.

Question: Which Potency does the source give for `ClC1=C(Cl)C2(Cl)C(CBr)CC1(Cl)C2(Cl)Cl` (centres undefined) here?
Answer: Its Potency is “inactive”.

Question: With `CCCCC1C(=O)NC(=O)N(C2CCCCC2)C1=O` (centres undefined) as the compound, how does the Potency read?
Answer: Its Potency is “inactive”.

Question: For `NC1(c2ccccc2)CCCCC1`, which Potency is on record?
Answer: The Potency was “inactive”.

Question: Which Potency does the source give for `OC(O)C(Cl)(Cl)Cl` here?
Answer: The Potency was “inactive”.

Question: For `NCc1cccnc1`, which Potency is on record?
Answer: Its Potency is “inactive”.

Question: Which Potency does the source give for `OC(c1ccccc1)(c1ccccc1)C1CCNCC1` here?
Answer: The Potency was “inactive”.

Question: How did the Potency turn out when `COc1cc(C[C@@H](C)N)c(OC)cc1Br` was run?
Answer: Its Potency is “inactive”.

Question: `CN(C)CCc1c[nH]c2cccc(O)c12` was tested. Which Potency did it give?
Answer: Its Potency is “inactive”.

Question: How did the Potency turn out when `Cc1cccc(Cc2cnc[nH]2)c1C` was run?
Answer: The Potency was “inactive”.

Question: How did the Potency turn out when `CC(C)C(Br)C(=O)NC(N)=O` (centres undefined) was run?
Answer: The Potency was “inactive”.

Question: `CCCOC(=O)Cc1ccc(OCC(=O)N(CC)CC)c(OC)c1` was tested. Which Potency did it give?
Answer: The Potency was “inactive”.

Question: For `Nc1ccc(N)cc1`, which Potency is on record?
Answer: Its Potency is “inactive”.

Question: For `CN1C(=O)CN=C(c2ccccc2)c2cc(Cl)ccc21`, which Potency is on record?
Answer: The Potency was “inactive”.

Question: How did the Potency turn out when `COc1ccc(C(=O)N2CCCC2=O)cc1` was run?
Answer: The Potency was “inactive”.

Question: `CN(C)CCc1c[nH]c2ccccc12` was tested. Which Potency did it give?
Answer: The Potency was “inactive”.

Question: `C[N+](C)(C)CCOC(=O)C(O)(c1ccccc1)c1ccccc1` was tested. Which Potency did it give?
Answer: Its Potency is “inactive”.

Question: Which Potency does the source give for `COc1ccc2[nH]cc(CCN(C(C)C)C(C)C)c2c1` here?
Answer: Its Potency is “inactive”.

Question: With `CC[C@H]1C[C@H]2[C@@H]3CCC4=CC(=O)CC[C@@H]4[C@H]3CC[C@]2(C)[C@H]1O` as the compound, how does the Potency read?
Answer: The Potency was “inactive”.

Question: Which Potency does the source give for `c1cc2c(c(N3CCNCC3)c1)OCCO2` here?
Answer: Its Potency is “inactive”.

Question: With `COc1ccc(OC)c(CC(C)N)c1` (centres undefined) as the compound, how does the Potency read?
Answer: The Potency was “inactive”.

Question: For `Cc1nnc2n1-c1sc(CCC(=O)N3CCOCC3)cc1C(c1ccccc1Cl)=NC2`, which Potency is on record?
Answer: Its Potency is “inactive”.

Question: How did the Potency turn out when `CC(C)(O)C(Cl)(Cl)Cl` was run?
Answer: Its Potency is “inactive”.

Question: For `COc1cc(C[C@@H](C)N)c(OC)cc1C`, which Potency is on record?
Answer: The Potency was “inactive”.

Question: Which Potency does the source give for `CC(C)NCC(O)c1ccc(N)c(C#N)c1` (centres undefined) here?
Answer: Its Potency is “inactive”.

Question: For `CC(C)=CCN1CC[C@@]2(C)c3cc(O)ccc3C[C@@H]1[C@@H]2C`, which Potency is on record?
Answer: The Potency was “inactive”.

Question: Which Potency does the source give for `CN1[C@@H]2CC[C@H]1CC(OC(=O)c1cc(Cl)cc(Cl)c1)C2` (some centres undefined) here?
Answer: The Potency was “inactive”.

Question: `CCCC(C)C1(CC)C(=O)N=C(S)NC1=O` (centres undefined) was tested. Which Potency did it give?
Answer: The Potency was “inactive”.

Question: How did the Potency turn out when `CN(C)CCc1c[nH]c2ccc(O)cc12` was run?
Answer: Its Potency is “inactive”.

Question: For `CCC1(c2ccccc2)CCC(=O)NC1=O` (centres undefined), which Potency is on record?
Answer: The Potency was “inactive”.

Question: For `c1ccc2nc(N3CCNCC3)ccc2c1`, which Potency is on record?
Answer: The Potency was 12.6 µM (active).

Question: Which Potency does the source give for `CCC(=O)OC1(c2ccccc2)CCN(C)CC1` here?
Answer: The Potency was “inactive”.

Question: With `CC(CC(C#N)(c1ccccc1)c1ccccc1)N(C)C` (centres undefined) as the compound, how does the Potency read?
Answer: The Potency was “inactive”.

Question: `CCS(=O)(=O)C(C)(C)S(=O)(=O)CC` was tested. Which Potency did it give?
Answer: The Potency was “inactive”.

Question: For `Cc1nnc2n1-c1sc(CCc3ccc(CC(C)C)cc3)cc1C(c1ccccc1Cl)=NC2C` (centres undefined), which Potency is on record?
Answer: Its Potency is 35.5 µM (active).

Question: With `C[C@@H]1CC[C@H]2[C@@H](C)C(=O)O[C@@H]3O[C@@]4(C)CC[C@@H]1[C@]32OO4` as the compound, how does the Potency read?
Answer: Its Potency is “inactive”.

Question: `CNC(C)Cc1ccccc1OC` (centres undefined) was tested. Which Potency did it give?
Answer: The Potency was “inactive”.

Question: Which Potency does the source give for `COc1ccc(CN2CCNCC2)c(OC)c1OC` here?
Answer: The Potency was “inactive”.

Question: `CCCN(CCC)CCc1c[nH]c2ccccc12` was tested. Which Potency did it give?
Answer: Its Potency is “inactive”.
